The full list was thinned out, with hits kept by preference.
Tgondii IFNg: blocks Toxoplasma gondii growth in the presence of IFN-gamma. Toxoplasma gondii growth in IFN-gamma-treated host cells; stronger effect = lower value. activity change, negative = inhibition, % (concentration not given with the values). actives 3.8% (n = 69,000). AID 1259416; in the data active = activity change below about -70%, passing the limit was not always enough;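 note: host cells are HeLa cells infected with Toxoplasma gondii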
The depositor's hits bear a star; i = inactive; ! = a repeat was not active.

SMILES	Tgondii IFNg
Oc1cccc(Nc2ncnc3ccccc23)c1	-10.4
O=c1c2c3ccccc3[nH]c2c2cccc3c2n1CC3	-89.3*
C[C@]12CCC3c4ccc(O)cc4CCC3C1CC[C@@H]2OC(=O)CCC1CCCC1 (stereo partly specified)	-72.1*!
CC12CCC3c4ccc(O)cc4CCC3C1CCC2=O (stereo unspecified)	-63.2
COc1ccc(C(=O)Nc2ccc3c(c2)CCC(=O)N3C)c(C)c1	14.3
COc1ccc(OC)c(-c2noc(-c3c(O)c4cc(C)ccc4[nH]c3=O)n2)c1	83.4
CC1=C(C(=O)NCCCN2CC(C)CC(C)C2)C2(CCCCC2)OC1=O (stereo unspecified)	-80.5*
Cc1cc(C)c(NC(=O)Cn2c(=O)cc(-c3nc(C4CC4)no3)c3ccccc32)c(C)c1	-26.6
COc1cccc(NC(=O)C(=O)NCCc2sc(-c3cccc(F)c3)nc2C)c1	-38.4
CCOc1ccccc1-c1nc(Cn2nnc(C(=O)Nc3ccc(OC)c(Cl)c3)c2C)c(C)o1	110.1
CC(C)(C)C(=O)C(Cc1c(F)cccc1Cl)C(=O)C(C)(C)C	-23.8
CCCn1nnnc1SCC(=O)N1C(C)CCCC1C (stereo unspecified)	-75.7*
Cc1onc(-c2ccccc2)c1CNC(=O)Nc1csc2ccccc12	-98.2*
CCN1CCOCC2(CCCN(C(=O)Cc3ccsc3)C2)C1 (stereo unspecified)	-80.3*
Cc1ccc(CN2CCn3c(Cn4cccn4)cnc3C2)s1	-4.7
COC(=O)[C@@]12OC[C@]34[C@H]([C@@H](O)[C@@H]1O)[C@@]1(C)CC(=O)C(=O)C(C)[C@@H]1C[C@H]3OC(=O)[C@H](OC(=O)/C=C(\C)C(C)C)[C@@H]24 (stereo partly specified)	-88.8*
O=C1CCCc2c1[nH]c1ccc(-c3ccccc3CO)cc21	-74.8*
COc1ccc(CCC2CCN(C(=O)c3ccc(-n4cnnn4)cc3)CC2)cc1	-1.7
COCCN1CCCc2sc(C(=O)NCC3CCCO3)nc21 (stereo unspecified)	6.5
CCCC(=O)N1CCc2c([nH]c3ccccc23)C1c1ccc(OCC)cc1 (stereo unspecified)	-37.4
COc1cc(/C=C/C(=O)N2CCN(CC(=O)N3CCCC3)CC2)cc(OC)c1OC	13.2
COc1ccccc1C1CCCN1CC(=O)Nc1ccnn1C1CCCC1 (stereo unspecified)	-15.3
COc1ccc(OC)c(NC(=O)Cn2c(=O)cc(-c3nc(C)no3)c3ccccc32)c1	-13.5
COc1ccc2nc(C)cc(Nc3ccccc3O)c2c1	-63.4
Cc1cnn(Cc2nc(-c3ccc(NC(=O)c4cccs4)cc3)oc2C)c1	-75.8*
SMILES	Tgondii IFNg
COc1ccc(CN2C[C@H]3COC[C@@]3(CNC(=O)CC3CC3)C2)cc1	0.3
Cc1ccc(NC(=O)CS(=O)CC(=O)Nc2ccc3c(c2)CCC3)cc1Cl (stereo unspecified)	-88.2*
COc1cccc(-c2cncc(C3CCCN(C(=O)Cc4ccccc4)C3)n2)c1 (stereo unspecified)	1.0
Cc1ccc(C(=O)N2CCCC(Cc3ccc(C(=O)O)cc3)C2)cc1F (stereo unspecified)	0.1
c1cc(-c2ccco2)cc(-c2nccn2CCN2CCOCC2)c1	8.5
Cc1ccccc1C1(O)CCN(C(=O)c2cc(=O)c3ccccc3o2)C1 (stereo unspecified)	-11.9
O=C1C(=O)N2C(=C1C(=O)N1CCOCC1)c1ccccc1CC21CCCCC1	-96.3*
Cc1cc(N2CCCCC2)n2nc(CN3CCC(N4CCCCC4)CC3)nc2n1	-20.2
COc1ccccc1CN1CC[C@@H]2[C@H]1c1cc(-c3cccc(C(=O)N(C)C)c3)ccc1N[C@@H]2CO	-63.3
C[C@]12CC[C@@H]3c4ccc(O)cc4CC[C@H]3[C@@H]1CC[C@@H]2O	-83.8*
O=C(NCCC1COc2ccccc2O1)c1ccc(N2CCCNCC2)nc1 (stereo unspecified)	-13.1
Cc1ccc(CNCC2(O)CCCN(CCc3ccccc3)C2=O)s1 (stereo unspecified)	-4.8
CCOCC(=O)N1CCCCC12CC(=O)N(c1cncnc1)C2 (stereo unspecified)	-21.7
Cc1ncc(C(=O)N(CCO)CCSc2ccc(Cl)cc2)cn1	3.6
COc1ccc2c3c(n(C)c2c1)[C@@H](CO)N(C(=O)Nc1c(C)noc1C)CC31CN(CC2CC2)C1	-17.9
COc1ccc(-c2[nH]ncc2CN2CCN(C)CC2)cc1	62.1
N#C[C@@H]1[C@@H](c2ccccc2-c2cccc(F)c2)[C@H](CO)N1C(=O)NC1CCCCC1	11.5
COCc1nc(C)c(CNC(=O)c2c(C)nc3sccn23)s1	6.1
CN(C)C(=O)c1cccc(-c2ccc(C3[C@H]4CNC[C@@H]3N4S(=O)(=O)Cc3ccccc3)cc2)c1 (stereo partly specified)	-13.3
Cc1noc(C)c1NC(=O)N1C[C@H](O)COC[C@@H]2O[C@H](CC(=O)NCC3CC3)CC[C@H]21	-4.1
CCNC(=O)c1noc(-c2cc(C(C)C)c(O)cc2O)c1-c1ccc(CN2CCOCC2)cc1	-88.4*
Cc1ccc(-c2nnc(-c3ccc4c(c3)OCO4)o2)cc1	112.8
Cc1ccc(C(=O)NCC(=O)OCC(=O)c2ccc(OCc3ccccc3)cc2)cc1	91.0
COc1ccc(CNC(=O)CC2N=C3c4ccccc4N=C(SCc4ccccc4Cl)N3C2=O)cc1 (stereo unspecified)	1.7
Cc1ccc(C)c(NC(=O)c2nc(Nc3ccccc3)c3ccccc3n2)c1	-60.7
SMILES	Tgondii IFNg
Cc1nc(C(C)C)ncc1C(=O)N1CCCC(c2[nH]ncc2-c2ccccc2)C1 (stereo unspecified)	0.4
COc1ccc(CN2CCCC(CNC(=O)C3(N)CCC3)C2)c(C)c1 (stereo unspecified)	-45.0
CC(C)N1[C@H](CN2CCCC2)C[C@H]2CN(Cc3ccco3)CC[C@H]21	1.4
CCC(C)NC(=O)c1nc(Nc2cccc(C)c2)c2ccccc2n1 (stereo unspecified)	-50.5
C[C@@H]1CN([C@H](C)CO)C(=O)c2cc(C#CC3(O)CCCC3)cnc2O[C@H]1CN(C)S(=O)(=O)c1cccc(F)c1	i
Oc1ccccc1-c1cc(C(F)(F)F)n(-c2nc(-c3ccc(Cl)cc3)cs2)n1	-65.8
CCOC(=O)c1cnn(C(=O)c2ccc(-n3c(C)ccc3C)cc2)c1N	-62.2
COc1nc(OC)nc(-c2c[nH]c3ccc(C)cc23)n1	-87.0*
CN1CCC(Cc2noc(-c3cnn(Cc4ccccc4)c3)n2)CC1	-20.4
COC(=O)Cn1c(-c2ccccc2)cn2c3c(=O)n(C)c(=O)n(C)c3nc12	-7.8
Cc1cnc(C)c(-c2cc(N)nc3[nH]ccc23)n1	195.9
COc1ccccc1NC(=O)Cn1c(=O)cc(-c2nc(C3CC3)no2)c2ccccc21	-7.9
CCn1c(C(C)N2CCCC2)n[nH]c1=O (stereo unspecified)	11.3
COc1cc(NC(=O)CN2CCC3(CC2)N=C(c2ccc(F)cc2)C(=O)N3)cc(OC)c1	16.3
OCCN1CCN(CC/C=C2/c3ccccc3Sc3ccc(Cl)cc32)CC1	-74.0*
CC(C)Cc1cc(C(=O)NCC(c2cccnc2)N2CCCC2)n(C)n1 (stereo unspecified)	-13.9
O=C(NCCc1ccc(Cl)cc1)C(c1ccccc1)c1ccccc1	-10.8
CCOC(=O)N1CCC(N2CC34C=C[C@@H](O3)[C@H](C(=O)Nc3ccc(C)cc3)[C@@H]4C2=O)CC1	-33.6
CCC(C(=O)NCCN1CCCC1)n1c2ccccc2c2cnn(C)c(=O)c21 (stereo unspecified)	63.3
